For some of these results: Entries with a potency or affinity are not part of this list.

Set-up in all cases: scale not given: direction of the effect not stated beside the values
The target of assay [1] is Protein translocase subunit SecA (Escherichia coli (strain K12)) (UniProt P10408). Nature of the assay: Assay to Identify E. coli SecA ATPase Inhibitors. The assay is classed as functional. The note with it: 30 µM.
Assay [2] concerns the target T1, Ubiquitin-activating enzyme e1, putative (Leishmania donovani (strain BPK282A1)) (UniProt E9BSI1).
T1 sequence (whole entry): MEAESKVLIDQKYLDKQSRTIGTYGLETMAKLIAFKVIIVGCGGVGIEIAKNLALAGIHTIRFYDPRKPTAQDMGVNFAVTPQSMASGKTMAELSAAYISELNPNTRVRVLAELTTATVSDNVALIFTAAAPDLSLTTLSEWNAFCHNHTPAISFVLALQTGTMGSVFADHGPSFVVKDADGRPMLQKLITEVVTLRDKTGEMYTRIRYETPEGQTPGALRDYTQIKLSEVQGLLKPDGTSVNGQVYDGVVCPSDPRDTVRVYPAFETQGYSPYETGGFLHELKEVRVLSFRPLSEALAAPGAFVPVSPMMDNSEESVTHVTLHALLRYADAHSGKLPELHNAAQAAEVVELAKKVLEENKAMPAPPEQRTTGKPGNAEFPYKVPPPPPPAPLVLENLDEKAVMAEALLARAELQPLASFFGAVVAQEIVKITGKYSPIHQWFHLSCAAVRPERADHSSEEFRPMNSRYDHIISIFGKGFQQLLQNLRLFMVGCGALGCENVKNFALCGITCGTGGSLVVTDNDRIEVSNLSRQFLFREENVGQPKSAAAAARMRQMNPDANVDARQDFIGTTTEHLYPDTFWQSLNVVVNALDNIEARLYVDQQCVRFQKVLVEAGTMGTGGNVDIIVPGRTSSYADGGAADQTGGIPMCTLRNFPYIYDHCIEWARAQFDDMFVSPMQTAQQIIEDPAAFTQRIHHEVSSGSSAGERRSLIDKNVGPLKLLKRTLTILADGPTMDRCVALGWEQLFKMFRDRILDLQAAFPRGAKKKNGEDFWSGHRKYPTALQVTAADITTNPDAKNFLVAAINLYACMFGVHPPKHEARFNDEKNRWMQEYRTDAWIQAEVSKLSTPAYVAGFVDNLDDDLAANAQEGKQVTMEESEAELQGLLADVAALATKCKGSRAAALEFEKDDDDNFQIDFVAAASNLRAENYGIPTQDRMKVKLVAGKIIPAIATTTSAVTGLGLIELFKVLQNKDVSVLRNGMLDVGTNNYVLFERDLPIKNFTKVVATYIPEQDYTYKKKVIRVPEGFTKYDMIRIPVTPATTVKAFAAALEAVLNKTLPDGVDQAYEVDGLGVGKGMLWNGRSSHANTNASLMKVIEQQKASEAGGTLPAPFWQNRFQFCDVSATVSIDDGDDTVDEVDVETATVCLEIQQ
Nature of the assay: Leishmania donovani Ubiquitin Activating Enzyme (LdE1). The note with it: 30 µM. Type of assay: functional.

The target in assay [3] is AMP-activated protein kinase, AMPK (Homo sapiens) (UniProt P54646+O43741+P54619+Q9UGJ0+Q9Y478+Q13131+Q9UGI9). Nature of the assay: AMP-dependent Kinase enzyme assay. An in vitro enzyme assay that detects ADP turnover that is directly proportional to AMPK activity. This uses naive AMPK that is activated during the assay with MK-8722. The assay is classed as functional. The note with it: 30 µM.

Assay [4] has as its target Sialic acid-binding Ig-like lectin 9 (Homo sapiens) (UniProt Q9Y336). Nature of the assay: Hs-Siglec9 ALPHAscreen SOP 20170721. To be noted: 10 µM. A general note: In Alpha technology, singlet oxygen from a donor bead excites a nearby acceptor bead.
In a further assay the test system is Trypanosoma cruzi. Nature of the assay: Trypanosoma cruzi phosphomannomutase and mannose-1-phosphate guanylyltransferase assay. The assay is classed as functional. To be noted: 10 µM.
Assay [5] concerns the target T2, Arginase-2, mitochondrial (Homo sapiens) (UniProt P78540).
T2 sequence (whole entry): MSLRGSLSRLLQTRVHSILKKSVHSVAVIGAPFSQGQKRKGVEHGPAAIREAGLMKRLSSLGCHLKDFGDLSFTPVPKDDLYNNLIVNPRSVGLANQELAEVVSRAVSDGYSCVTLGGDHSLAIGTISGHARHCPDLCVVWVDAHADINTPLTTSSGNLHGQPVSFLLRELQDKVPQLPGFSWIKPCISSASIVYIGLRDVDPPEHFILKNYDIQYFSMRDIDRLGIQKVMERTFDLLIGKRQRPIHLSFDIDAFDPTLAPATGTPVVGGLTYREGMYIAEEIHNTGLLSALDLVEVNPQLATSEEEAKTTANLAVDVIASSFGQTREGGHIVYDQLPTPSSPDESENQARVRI
Nature of the assay: in vitro enzyme assay to detect the production of urea directly proportional to the activity of Arginase II. Note: in the data most compounds retested in dose-response had high values. Type of assay: functional. To be noted: 33.3 µM.

Assay [6] addresses T3, Proteasome subunit beta (Trypanosoma cruzi) (UniProt O96673).
T3 sequence (whole entry): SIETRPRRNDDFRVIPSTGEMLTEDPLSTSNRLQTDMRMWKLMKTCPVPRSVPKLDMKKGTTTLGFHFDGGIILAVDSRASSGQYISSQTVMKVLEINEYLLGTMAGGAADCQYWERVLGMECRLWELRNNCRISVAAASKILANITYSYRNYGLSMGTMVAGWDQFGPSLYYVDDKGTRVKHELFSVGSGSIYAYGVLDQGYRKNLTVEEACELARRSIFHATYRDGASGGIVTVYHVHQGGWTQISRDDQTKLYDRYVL
In words: Trypanosoma cruzi proteasome chymotrypsin-like activity (TcProtChymo) assay. Note: in the data most compounds retested in dose-response had high values. The assay is classed as functional. The note with it: 9.37 µM.

For a further assay, the species on record is Homo sapiens. In words: To identify inhibition of the IFN signalling (Jak-Stat) pathway via expression of an eGFP reporter gene under the control of an IFN-stimulated response element (ISRE) containing MxA promoter. Type of assay: functional. To be noted: 30 µM. For orientation: A reporter such as luciferase makes a cellular process visible.
Assay [7] concerns the target T4, Tyrosyl-tRNA synthetase, putative (Trypanosoma cruzi (strain CL Brener)) (UniProt Q4DSP6).
T4 sequence (whole entry): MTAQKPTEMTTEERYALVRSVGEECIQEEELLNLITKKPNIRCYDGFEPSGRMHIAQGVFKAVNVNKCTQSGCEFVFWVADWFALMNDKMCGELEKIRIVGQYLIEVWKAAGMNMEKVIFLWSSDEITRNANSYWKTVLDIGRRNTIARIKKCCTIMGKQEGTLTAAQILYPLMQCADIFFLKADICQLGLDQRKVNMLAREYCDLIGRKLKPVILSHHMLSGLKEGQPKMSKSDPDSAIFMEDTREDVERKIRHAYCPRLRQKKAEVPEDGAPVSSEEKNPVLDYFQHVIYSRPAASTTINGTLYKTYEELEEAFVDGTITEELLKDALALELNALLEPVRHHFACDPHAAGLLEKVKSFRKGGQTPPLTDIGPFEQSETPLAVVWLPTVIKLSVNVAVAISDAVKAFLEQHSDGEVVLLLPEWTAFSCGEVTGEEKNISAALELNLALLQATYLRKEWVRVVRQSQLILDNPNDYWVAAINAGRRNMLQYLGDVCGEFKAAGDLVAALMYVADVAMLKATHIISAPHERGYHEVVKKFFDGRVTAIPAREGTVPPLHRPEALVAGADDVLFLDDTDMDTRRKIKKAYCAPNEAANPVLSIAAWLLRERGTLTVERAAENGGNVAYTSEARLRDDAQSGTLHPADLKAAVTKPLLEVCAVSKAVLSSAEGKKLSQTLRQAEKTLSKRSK
In words: Trypanosoma cruzi tyrosyl tRNA synthetase (TcYRS) _High Tyrosine SOP. Note: in the data most compounds retested in dose-response had high values. Type of assay: functional. The note with it: 30 µM.

The target in assay [8] is T4, Tyrosyl-tRNA synthetase, putative (Trypanosoma cruzi (strain CL Brener)). In words: Trypanosoma cruzi tyrosyl tRNA synthetase (TcYRS) SOP. The assay is classed as functional. The note with it: 30 µM.
The target of assay [9] is Chromo domain-containing protein 1 (Saccharomyces cerevisiae (strain ATCC 204508 / S288c) (Baker's yeast)) (UniProt P32657). In words: ScCHD-1 Enzyme Inhibition Assay. Note: in the data most compounds retested in dose-response had high values. The assay is classed as functional. The note with it: 30 µM.
Chain of Chromo domain-containing protein 1 (Saccharomyces cerevisiae (strain ATCC 204508 / S288c) (Baker's yeast)) (P32657 whole entry, the tested form may be a part): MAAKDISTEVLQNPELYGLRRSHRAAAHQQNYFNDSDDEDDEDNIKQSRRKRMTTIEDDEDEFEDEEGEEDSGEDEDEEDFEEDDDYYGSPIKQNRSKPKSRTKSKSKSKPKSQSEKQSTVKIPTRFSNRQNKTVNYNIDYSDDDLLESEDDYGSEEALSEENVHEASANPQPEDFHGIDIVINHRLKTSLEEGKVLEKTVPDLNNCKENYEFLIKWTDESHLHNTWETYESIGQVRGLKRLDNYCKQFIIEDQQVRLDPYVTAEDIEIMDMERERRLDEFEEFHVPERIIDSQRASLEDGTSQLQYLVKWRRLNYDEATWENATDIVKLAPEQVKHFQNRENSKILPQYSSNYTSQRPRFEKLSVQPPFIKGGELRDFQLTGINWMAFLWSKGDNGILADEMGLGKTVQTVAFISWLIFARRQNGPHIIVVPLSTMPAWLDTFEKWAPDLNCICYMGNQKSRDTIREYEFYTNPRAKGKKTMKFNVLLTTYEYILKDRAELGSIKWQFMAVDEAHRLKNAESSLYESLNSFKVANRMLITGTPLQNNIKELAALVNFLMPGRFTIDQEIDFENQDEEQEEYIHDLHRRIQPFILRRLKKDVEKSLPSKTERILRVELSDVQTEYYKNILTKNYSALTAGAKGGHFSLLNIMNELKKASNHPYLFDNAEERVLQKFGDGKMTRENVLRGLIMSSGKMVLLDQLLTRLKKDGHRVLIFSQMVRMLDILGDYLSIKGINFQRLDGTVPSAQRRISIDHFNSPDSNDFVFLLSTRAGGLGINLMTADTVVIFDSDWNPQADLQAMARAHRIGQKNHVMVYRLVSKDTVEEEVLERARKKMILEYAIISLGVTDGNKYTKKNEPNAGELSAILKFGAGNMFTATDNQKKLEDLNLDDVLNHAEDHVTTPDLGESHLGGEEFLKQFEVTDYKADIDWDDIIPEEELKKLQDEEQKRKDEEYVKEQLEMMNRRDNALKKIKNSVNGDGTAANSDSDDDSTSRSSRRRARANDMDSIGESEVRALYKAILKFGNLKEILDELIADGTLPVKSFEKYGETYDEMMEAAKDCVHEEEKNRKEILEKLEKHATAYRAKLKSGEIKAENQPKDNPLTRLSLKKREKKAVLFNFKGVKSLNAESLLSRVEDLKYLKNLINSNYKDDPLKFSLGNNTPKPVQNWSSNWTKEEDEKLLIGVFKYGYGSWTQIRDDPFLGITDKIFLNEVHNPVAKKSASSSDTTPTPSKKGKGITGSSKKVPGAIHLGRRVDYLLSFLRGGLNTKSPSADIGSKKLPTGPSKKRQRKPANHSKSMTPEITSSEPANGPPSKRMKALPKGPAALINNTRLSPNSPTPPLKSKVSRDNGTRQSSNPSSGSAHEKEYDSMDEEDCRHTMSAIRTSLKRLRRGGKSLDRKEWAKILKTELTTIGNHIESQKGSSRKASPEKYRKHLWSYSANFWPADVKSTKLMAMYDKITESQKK

Chain of Protein translocase subunit SecA (Escherichia coli (strain K12)) (P10408 whole entry): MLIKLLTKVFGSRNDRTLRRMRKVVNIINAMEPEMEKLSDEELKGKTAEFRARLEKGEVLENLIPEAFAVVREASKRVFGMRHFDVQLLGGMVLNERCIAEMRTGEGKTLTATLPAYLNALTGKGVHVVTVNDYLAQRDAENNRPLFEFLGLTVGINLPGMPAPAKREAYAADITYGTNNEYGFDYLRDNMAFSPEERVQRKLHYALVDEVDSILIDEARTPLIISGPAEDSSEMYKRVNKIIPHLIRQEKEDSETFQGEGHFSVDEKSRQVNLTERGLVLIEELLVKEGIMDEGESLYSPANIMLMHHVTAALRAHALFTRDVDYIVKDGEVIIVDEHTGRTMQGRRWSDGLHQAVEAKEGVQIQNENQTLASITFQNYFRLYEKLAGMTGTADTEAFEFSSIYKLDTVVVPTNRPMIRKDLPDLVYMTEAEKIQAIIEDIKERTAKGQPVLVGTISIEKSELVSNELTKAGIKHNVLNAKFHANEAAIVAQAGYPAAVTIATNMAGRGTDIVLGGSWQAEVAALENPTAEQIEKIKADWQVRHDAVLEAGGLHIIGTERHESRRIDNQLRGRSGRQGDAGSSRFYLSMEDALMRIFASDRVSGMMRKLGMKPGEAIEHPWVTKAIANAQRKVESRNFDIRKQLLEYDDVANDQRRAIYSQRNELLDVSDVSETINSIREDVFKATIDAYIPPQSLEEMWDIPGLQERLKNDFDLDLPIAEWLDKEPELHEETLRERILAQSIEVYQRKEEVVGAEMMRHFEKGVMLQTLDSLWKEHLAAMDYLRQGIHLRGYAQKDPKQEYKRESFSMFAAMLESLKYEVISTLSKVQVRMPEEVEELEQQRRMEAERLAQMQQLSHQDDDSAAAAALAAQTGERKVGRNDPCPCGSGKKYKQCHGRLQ
Chain of Sialic acid-binding Ig-like lectin 9 (Homo sapiens) (Q9Y336 whole entry): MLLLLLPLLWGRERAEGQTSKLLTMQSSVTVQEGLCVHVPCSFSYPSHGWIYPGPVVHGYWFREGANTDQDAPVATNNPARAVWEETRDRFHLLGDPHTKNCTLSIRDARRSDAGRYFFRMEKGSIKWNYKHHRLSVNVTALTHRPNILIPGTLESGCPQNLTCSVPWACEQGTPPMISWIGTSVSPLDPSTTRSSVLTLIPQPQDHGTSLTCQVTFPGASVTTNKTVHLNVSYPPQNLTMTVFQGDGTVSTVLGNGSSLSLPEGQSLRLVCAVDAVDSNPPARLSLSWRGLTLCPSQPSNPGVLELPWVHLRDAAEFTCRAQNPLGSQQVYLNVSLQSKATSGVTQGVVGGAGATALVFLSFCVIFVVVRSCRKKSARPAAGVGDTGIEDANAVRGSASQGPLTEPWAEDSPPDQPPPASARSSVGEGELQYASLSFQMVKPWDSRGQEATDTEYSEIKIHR

For `CCn1ncnc1C(C)NC(=O)C1CCN(C(C)C)CC1` (stereo not drawn), the Percent Effect in assay [1] is -3.72%; in assay [2] it was 5.41%; in [3] it was -4.36%; in assay [4], 22.1%; in the assay with Trypanosoma cruzi, 0.0978%; in [5], 2.73%. Besides, the Percent Effect was 15% in [6]; -2.01% in the assay listed under Homo sapiens; 9.68% in [7]; 21% in assay [8]; -5.24% in assay [9].
In the case of `CN(C)S(=O)(=O)N1CCC(Oc2cnccn2)CC1`, the Percent Effect in assay [1] is -5.97%; in assay [2], 13%; in assay [3], -2.04%; in [4], 3.81%; with Trypanosoma cruzi it was 1.28%; in assay [5] it was -1.94%. For the same compound, the Percent Effect was 20.2% in assay [6]; 6.27% in the assay filed under Homo sapiens; 4.23% in assay [7]; 14.1% in [8]; -9.34% in [9].
As to `O=C(NC[C@@H]1CCCN1)c1cc(COc2cccc(C(F)(F)F)c2)[nH]n1`, the Percent Effect in assay [1] is -1.63%; in assay [2], 9.72%; in assay [3] it was -0.951%; in assay [4], 10.3%; in the assay on Trypanosoma cruzi, 2.62%; in assay [5] it was 21.6%. In addition, the Percent Effect in assay [6] was 6.32%; in the assay listed under Homo sapiens it was -13.9%; in [7], 4.21%; in assay [8] it was 7.69%; in assay [9], -1.17%.
For the compound `CN(C)C(=O)CC1CC2(CCNCC2)c2cc(F)ccc21` (stereo not drawn), the Percent Effect was -1.58% in [1]; -5.41% in assay [2]; 8.49% in [3]; -3.96% in assay [4]; -6.35% in the assay with Trypanosoma cruzi; -2.23% in [5]. Besides, the Percent Effect in assay [6] is 21%; in the assay listed under Homo sapiens it was -0.894%; in assay [7] it was -2.16%; in [8], 0%; in assay [9] it was 1.02%.
As to `Cc1ccc(CN2CCN(CC3CC3)[C@@H]3CS(=O)(=O)C[C@@H]32)cc1C`, the Percent Effect was -7.02% in assay [1]; 5.33% in [2]; -1.63% in assay [3]; 3.97% in assay [4]; -7.11% in the assay with Trypanosoma cruzi; 2.08% in assay [5]. Further, the Percent Effect in assay [6] was 15.5%; in the assay filed under Homo sapiens, 2.7%; in assay [7] it was -2.73%; in assay [8], 8.64%; in assay [9], -5.38%.
Turning to `COc1cccc(CCNC(=O)CN2CCCC2c2noc(C)n2)c1` (stereo not drawn), the Percent Effect in [1] is -2.79%; in assay [2] it was 8.11%; in [3] it was 1.21%; in assay [4] it was -0.359%; in the assay on Trypanosoma cruzi, -5.48%; in [5], 7.21%. Further, the Percent Effect in [6] was 2.51%; in the assay filed under Homo sapiens, 20.8%; in assay [7], 7.92%; in [8] it was 11%; in assay [9] it was -1.21%.
Consider `Cc1nccn1CCC1CCCCN1Cc1ccncc1` (stereo not drawn), for which the Percent Effect in [1] is -5.73%; in assay [2], 8%; in [3] it was -13%; in assay [4], -0.0054%; with Trypanosoma cruzi, -2.63%; in [5], 0.521%. The Percent Effect is 13.8% in assay [6]; 25.9% in the assay filed under Homo sapiens; 2.73% in assay [7]; 13.6% in [8]; -6.06% in assay [9].
Take `CC1CN(CC(=O)Nc2cccnc2)CCN1c1nccs1` (stereo not drawn): the Percent Effect in [1] is -0.157%; in assay [2], 2.7%; in [3], -1.61%; in assay [4], 7.17%; in the assay with Trypanosoma cruzi, -0.464%; in assay [5] it was 3.14%. Also, the Percent Effect in assay [6] was 1.26%; in the assay filed under Homo sapiens, 27.8%; in [7], 1.98%; in [8], -1.22%; in assay [9] it was 13.7%.
